# Bioassay records (PubChem)
# Sfp PPTase inh: inhibitors of Bacillus subtilis Sfp phosphopantetheinyl transferase; Q9F4F7; Biochemical Sfp PPTase activity, qHTS; Potency, µM, most hits filed as inhibitors; 310,000 compounds, 3.5% hits;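 note: the enzyme is Sfp with the accession as filed and its product quenches rhodamine fluorescence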
#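 Fluorescence-quenching assay with 15 nM Sfp, 5 uM rhodamine-CoA and 12.5 uM BHQ-2-labelled ybbR peptide in pH 7.6 Hepes/MgCl2 buffer. Enzyme was pre-incubated with compound for 15 min at room temperature. Rate was taken from the 30-min fluorescence change (525/598 nm).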
# JMJD2A Tudor: inhibitors of human JMJD2A Tudor domain | Potency, µM (series often up to 114 µM), usual class: inhibitors | 390,000 compounds, 4.4% hits | O75164 | AlphaScreen JMJD2A-Tudor / H3K4me3 peptide binding | AID 504339; note: nearly all actives have a fitted effect of over 50% in size
# Target sequence (O75164 whole entry, looked up, the tested form may be a part): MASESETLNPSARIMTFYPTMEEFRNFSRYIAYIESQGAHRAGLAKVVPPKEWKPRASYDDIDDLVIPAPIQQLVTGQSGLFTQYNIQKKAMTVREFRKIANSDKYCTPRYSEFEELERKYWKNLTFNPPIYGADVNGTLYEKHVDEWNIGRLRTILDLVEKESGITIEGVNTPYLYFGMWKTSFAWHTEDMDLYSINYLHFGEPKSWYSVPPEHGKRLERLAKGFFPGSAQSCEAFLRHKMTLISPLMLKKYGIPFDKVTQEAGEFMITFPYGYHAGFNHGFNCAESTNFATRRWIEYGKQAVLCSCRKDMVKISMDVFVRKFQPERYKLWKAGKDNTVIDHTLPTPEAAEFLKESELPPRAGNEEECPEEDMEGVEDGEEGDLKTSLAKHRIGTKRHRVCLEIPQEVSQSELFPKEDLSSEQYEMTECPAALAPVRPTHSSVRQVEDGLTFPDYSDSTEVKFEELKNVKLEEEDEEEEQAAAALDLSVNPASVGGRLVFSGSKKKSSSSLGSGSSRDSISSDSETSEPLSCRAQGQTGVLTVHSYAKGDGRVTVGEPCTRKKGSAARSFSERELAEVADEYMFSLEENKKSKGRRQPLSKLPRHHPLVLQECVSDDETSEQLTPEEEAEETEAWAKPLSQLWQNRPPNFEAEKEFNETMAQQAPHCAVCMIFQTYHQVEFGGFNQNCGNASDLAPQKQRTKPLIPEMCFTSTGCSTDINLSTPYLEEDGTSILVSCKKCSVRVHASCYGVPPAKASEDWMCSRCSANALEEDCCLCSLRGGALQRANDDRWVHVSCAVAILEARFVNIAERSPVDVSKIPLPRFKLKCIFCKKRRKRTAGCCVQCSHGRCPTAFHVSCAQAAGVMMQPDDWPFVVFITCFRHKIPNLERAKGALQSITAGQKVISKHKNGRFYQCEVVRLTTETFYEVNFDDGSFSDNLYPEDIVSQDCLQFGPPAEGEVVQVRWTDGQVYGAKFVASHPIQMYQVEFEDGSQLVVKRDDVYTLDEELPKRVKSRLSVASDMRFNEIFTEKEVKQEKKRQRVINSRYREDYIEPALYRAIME
# HP1b chromo inh: inhibitors of HP1-beta chromodomain binding to methylated histone tails. P83916. AlphaScreen HP1-beta / biotin-H3K9me3 peptide binding. Potency, µM (series often up to 114 µM), actives largely listed as inhibitors. 390,000 compounds, 0.56% hits. AID 540317; note: nearly all actives have a fitted effect of over 70% in size
#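 HP1-beta protein (50 nM final) preincubated 30 min at room temperature with biotinylated H3(1-18)K9me3 peptide (50 nM) in PBS pH 7.4, 0.01% Tween-20, then compound added for 30 min. AlphaScreen streptavidin donor/nickel chelate acceptor beads (10 ug/mL final), 30 min dark, luminescence read.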
# G9a inh: blocks human histone lysine methyltransferase G9a; G9a H3K9 monomethylation, AlphaScreen, 2 h; 350,000 compounds, 8.8% hits; Q96KQ7; Potency, µM (top dose mostly 102 µM), most hits filed as inhibitors; note: nearly all actives have a fitted effect of over 75% in size
#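 AlphaScreen read-out: biotin-H3K9 peptide (500 nM) methylation by 20 nM enzyme with 20 uM SAM, 2 h at room temperature after 15 min compound preincubation; anti-monomethyl H3K9 antibody plus donor/acceptor beads, 10 min dark.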
# PLK1 PBD block: inhibitors of human PLK1 polo-box domain binding; P53350; Plk1 PBD binding of FITC phosphopeptide, fluorescence polarization; Potency, µM, usual class: inhibitors; 360,000 compounds, 2.8% hits; AID 720504; note: series mostly up to about 57 µM; nearly all actives have a fitted effect of over 65% in size
# BAZ2B inh: BAZ2B (human) inhibition; AlphaScreen BAZ2B-H3K14Ac peptide displacement; Potency, µM (doses to about 114 µM), actives largely listed as inhibitors; 360,000 compounds, 4.4% hits; note: nearly all actives have a fitted effect of over 60% in size
#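 BAZ2B 50 nM plus b-H3(5-23)K14Ac 50 nM, PBS pH 7.4/0.01% Tween-20, 30 min RT; compound added (max 110 uM), 30 min RT; streptavidin donor/Ni-chelate acceptor beads 10 ug/mL final, 20 min dark; AlphaScreen read.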
# Hits are given with their value; n = inactive; u = inconclusive; x = no result given; [ ] = remark or other dose. Hits are enriched below; roughly 12% of the tested compounds scored in any of these assays. Calls come from the whole dose curve; as a rule, active = well fitted curve in the direction sought with a large enough effect; inconclusive = small, poorly fitted or top-dose-only effect, or another doubt; inactive = no such curve, though single readings can be large; an effect the other way counts as inactive or inconclusive.
SMILES,Sfp PPTase inh,JMJD2A Tudor,HP1b chromo inh,G9a inh,PLK1 PBD block,BAZ2B inh
CC(C)(C)c1nnc(NC(=O)CCS(=O)(=O)c2ccccc2)s1,n,n,n,28µM,n,n
CCOC(=O)CCc1cc(F)c(S(=O)(=O)N2CCN(S(=O)(=O)c3ccc4c(c3)OCCO4)CC2)cc1F,x,n,x,x,x,x
O=C(CNc1cccc2ccccc12)N/N=C/C=C/c1ccco1,n,n,n,20µM,n,n
Cc1ccc(Nc2ncccc2C(N)=O)cc1,n,n,n,n,n,n
CCC(C)[C@@H](NC(=O)OC(C)(C)C)c1nnc(S(=O)(=O)Cc2cccc(C)c2)o1 (some centres undefined),25µM,n,n,u,8.4µM,n
O=c1oc2ccc3ccccc3c2cc1-c1nnc(Nc2ccc(F)cc2)s1,x,n,n,n,x,n
Cc1c(Cl)cccc1NC(=O)c1cc(-c2cccc(Cl)c2)on1,x,n,n,n,x,n
CC(C)(C)c1nc2cc(Cl)c([N+](=O)[O-])cc2o1,n,u,u,n,27µM,n
Cc1ccc(NC(=O)CN2C(=O)CC(C)S(=O)(=O)c3ccccc32)cc1 (centres undefined),n,n,n,n,n,n
NNC(=O)CN1CCN(c2ncc(C(F)(F)F)cc2Cl)CC1,n,n,n,n,n,n
CC(CNC(=O)c1ccco1)NC(=O)c1ccco1 (centres undefined),n,n,n,u,n,n
CCOC(=O)c1cc2occc2n1CCCN1C(=O)c2ccccc2C1=O,n,u,u,14.1µM,n,50.1µM
CCOc1ccc2nc(SCC(=O)NCc3ccc(OC)c(OC)c3)[nH]c2c1,n,n,n,n,26.7µM,n
CCCN(C(=O)CSc1n[nH]c(-c2ccc(OC)cc2)n1)c1c(N)n(Cc2ccccc2)c(=O)[nH]c1=O,x,n,n,44.7µM,n,n
c1ccc(CN=C2NN=C(c3ccccc3)CS2)cc1,n,u,n,40µM,n,u
CCn1c(/C=C2\C(=O)N(C(C)C)c3ccccc32)nc2ccccc2c1=O,n,n[11.4 µM],n,n[12.7 µM],n,39.8µM
C#CCOCCOCCOCCNc1nc(N2CCN(C(=O)CCCCCCCCCCNC(=O)Cn3cc(CCCCCN)nn3)CC2)nc(N2CCN(C(=O)CCCCCCCCCCNC(=O)Cn3cc(CCCCCN)nn3)CC2)n1,x,56µM,u,n[2.33 µM],n,56µM
COc1ccc(CN2CCN(S(=O)(=O)c3ccc(C)cc3)CC2)cc1OC,x,50µM,u,x,n,x
CN1CCN(CCC(=O)Nc2ccc(F)c(F)c2)CC1,n,n,n,n,n,u
COc1cc(C(=O)N2CCN(S(=O)(=O)c3cccs3)CC2)cc(OC)c1C,n,79µM,n,4.5µM,n,50µM
O=S(=O)(c1ccc2c(c1)N(Cc1ccc(Cl)cc1)C1CCCN21)N1CCOCC1 (centres undefined),n,n,n,50.1µM,n,n
Clc1ccc(CNc2nc(CN3CCOCC3)nc3scc(-c4ccccc4)c23)cc1,56µM,u,n,u,n,50µM
CCCc1cc(C(=O)Nc2sc(C(C)=O)c(C)c2C(=O)OCC)no1,n,n,n,u,u,n
Cc1cc(Nc2cc(F)ccc2C)nc(-n2nc(C)cc2C)n1,x,u,n,n,x,n
CCOC(=O)c1ccc(S(=O)(=O)NNC(=O)COc2cccc(C)c2)cc1,n,n,n,n,u,n
SMILES,Sfp PPTase inh,JMJD2A Tudor,HP1b chromo inh,G9a inh,PLK1 PBD block,BAZ2B inh
COc1ccc(Cl)cc1NC(=O)CC1S/C(=N/N=C2CCCCCC2)NC1=O (centres undefined),n,n,n,x,n,n
COc1ccc(S(=O)(=O)NCCCC(=O)Nc2ccc(Sc3ccc(N)cc3)cc2)cc1,n,x,x,x,x,x
Cc1cccc2c(=O)oc(-c3ccccc3Cl)nc12,n,n,n,n[0.501 µM],n,n
CN(C)c1ccc(/C=C2\SC(=S)N(Nc3ncc(C(F)(F)F)cc3Cl)C2=O)cc1,50.1µM,n,n,u,n,u
Cc1cccc(OCCCN2CCCCCC2)c1,n,7.9µM,u,6.3µM,n,79µM
Cc1cc(=O)n(CC(C)O)c(O)c1C#N (centres undefined),n,n,n,10µM,n,n
CCOc1ncccc1C(=O)Nc1ccc(C)c(S(=O)(=O)N2CCCCCC2)c1,x,20µM,n,n,n,n
CCCCCc1cc(=O)oc2c(C(CCN(CC)CC)c3cc(OC)c(OC)c(OC)c3)c(OC)cc(OC)c12 (centres undefined),u,u,n,n,n,n
CCCCCC(=O)Nc1cc(S(=O)(=O)N2CCCCC2)ccc1N1CCCCC1,x,n,n,x,n,x
COc1cccc(NC(=O)Nc2cc(C(=O)O)ccc2N2CC3CC(C2)c2cccc(=O)n2C3)c1 (centres undefined),n,n,n,n,n,n
COc1cccc(C(=O)C(C#N)=C(SC)SC)c1,4µM,n,n,40µM,15µM,n
COc1ccc2c(c1)c1c(c(=O)n(CCc3ccccc3)c(=O)n1Cc1cccc(Cl)c1)n2C,x,n,n,n,x,n
O=C(/C=C/c1ccco1)Nc1cc(Cl)ccc1C(=O)O,56µM,u,n,8.9µM,u,u
Cc1ccc(-c2csc(NC(=O)/C=C/c3ccco3)c2C(=O)O)cc1,28.2µM,u,n,x,u,79.4µM
Cc1onc(-c2c(F)cccc2Cl)c1C(=O)Nc1cccc(S(=O)(=O)NC2=NCCC2)c1,x,n,n,n,n,n
COc1cc(C(=O)NCC(c2ccco2)N2CCc3ccccc32)cc(OC)c1OC (centres undefined),x,u,n,50µM,n,79µM
Cc1ccc(-c2cc(C(=O)NCCN3CCOCC3)c3ccccc3n2)o1,n,n,n,28µM,n,n
O=C1CC(c2ccco2)CC(O)=C1C=Nc1ccc(Br)cc1 (centres undefined),56µM,n,n,14µM,n,n
COc1ccc(CN(C(=O)c2ccc(-c3ccccc3)[nH]2)C(C(=O)NC(C)(C)C)c2ccncc2)cc1 (centres undefined),45µM,40µM,n,u,n,u
O=C(CCN1CCc2ccccc21)c1ccc2c(c1)OCCO2,u,u,n,u,u,50µM
CCCCCC(=O)Nc1cc(S(=O)(=O)N2CCOCC2)ccc1N1CCCCC1,x,n,n,50.1µM,n,n
COc1cc(Cl)c(C)cc1NC(=O)CSc1ncc(S(=O)(=O)c2ccc(C(C)(C)C)cc2)c(=O)[nH]1,x,89.1µM,n,n,x,25.1µM
CC[C@@]1([C@@H]2O[C@@H]([C@H]3O[C@@](O)(CO)[C@H](C)C[C@@H]3C)C[C@@H]2C)CC[C@H]([C@]2(C)CC[C@]3(C[C@H](O)[C@@H](C)[C@@H]([C@@H](C)[C@@H](OC)C(C)C(=O)O)O3)O2)O1 (some centres undefined),n,x,x,n,x,x
COC(=O)c1ccc(C(=O)OC)c(NC(=O)/C=C/C(=O)O)c1,39.8µM,n,n,u,n,n
O=C(NCCCN1CCCCCC1)C(c1ccccc1)C1CCCCC1 (centres undefined),n,x,x,n,x,x
SMILES,Sfp PPTase inh,JMJD2A Tudor,HP1b chromo inh,G9a inh,PLK1 PBD block,BAZ2B inh
NC(=O)Cn1c(=O)n(C2CCCCC2)c(=O)c2c3c(sc21)CCCCC3,50.1µM,n,n,n,n,n
O=C(N/C=N/O)C(c1ccccc1)c1ncc(C(F)(F)F)cc1Cl (centres undefined),n,n,n,n,n,n
O=C(CN1CCN(S(=O)(=O)c2ccc(F)c(Cl)c2)CC1)N1CCOCC1,x,n,n,1.1µM,n,n
CCC1CCC/C1=N\NC(=O)c1ccoc1C (centres undefined),n,n,n,n[0.501 µM],n,n
O=C(CCNc1ccc(Br)cc1)c1cccc([N+](=O)[O-])c1,n,20µM,79.4µM,3.16µM,u,u
Cc1ccc(C)c(NC(=O)CN(C)C(=O)C2COc3ccccc3O2)c1 (centres undefined),x,n,x,u,n,n
